Reference: PubChem BioAssay (Tox21)
Results filed as inconclusive are left out. The source made the active and inactive calls. Unless noted, the call rests on the fitted dose curve; in most records, active means well fitted curve in the direction sought with a large enough effect in the repeat runs; inconclusive means weak or mixed curves; inactive means flat fitted curve, though single readings scatter.

What was measured:
[1] = qHTS assay to test for compound auto fluorescence at 535 nm (green) in HEK293 cells (AID 720680); details: green autofluorescence 485/535 nm; series mostly up to 91.3 µM
[2] = qHTS assay to test for compound auto fluorescence at 535 nm (green) in HEK293 cell free culture (AID 720682); details: cell-free medium, green autofluorescence 485/535 nm, active compounds read high; series mostly up to 91.3 µM
Method in brief: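 Steps: dispense DMEM/10% FBS into empty wells; pin in compound or DMSO; measure fluorescence at 485/535 nm. Values are fluorescein equivalents.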

[3] = qHTS assay to test for compound auto fluorescence at 590 nm (red) in HEK293 cell free culture (AID 720683); details: cell-free medium autofluorescence, Ex540/Em590 red; series mostly up to 91.3 µM
Method in brief: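 Tox21 10K library compounds were pinned into cell-free DMEM with 10% FBS and fluorescence was read at excitation 540 nm. Activity is expressed as Rose Bengal sodium equivalency.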

[4] = qHTS assay to test for compound auto fluorescence at 590 nm (red) in HepG2 cell free culture (AID 720684); details: cell-free medium autofluorescence, red 540/590 nm; series mostly up to 91.3 µM
Method in brief: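 Readout: intrinsic compound fluorescence at 590 nm emission after 540 nm excitation, scaled to Rose Bengal sodium. Matrix was cell-free MEM with 10% FBS; DMSO vehicle wells served as control.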

[5] = qHTS assay to test for compound auto fluorescence at 460 nm (blue) in HepG2 cell free culture (AID 720685); details: Cell-free culture medium, blue autofluorescence 405/460 nm; series mostly up to 91.3 µM
Method in brief: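 Cell-free plates of MEM plus 10% FBS received 23 nL compound or DMSO vehicle; blue-channel (405/460 nm) intensity scored against triamterene as reference fluorophore.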

[6] = qHTS assay to test for compound auto fluorescence at 535 nm (green) in HepG2 cell free culture (AID 720686); details: Cell-free medium, green autofluorescence 485/535 nm; series mostly up to 91.3 µM
[7] = qHTS assay to test for compound auto fluorescence at 460 nm (blue) in HepG2 cells (AID 720687); details: autofluorescence 405/460 nm, 1 h; series mostly up to 91.3 µM
Method in brief: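 Cells (2,000/well in MEM with 10% FBS) attached overnight at 37 C, then were exposed to compound or DMSO for 1 hr at 37 C, 5% CO2. Fluorescence read at Ex/Em 405/460 nm, expressed as triamterene-equivalent signal.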

[8] = target: Glucocorticoid receptor (Homo sapiens) (UniProt P04150); test: qHTS assay to identify small molecule agonists of the glucocorticoid receptor (GR) signaling pathway (AID 720691; active means well fitted activation curve with a large enough effect in the signal ratio in the repeat runs, not every such curve was filed as active; the % refers to the signal ratio); details: GR-bla HeLa, beta-lactamase reporter ratio, 18 h; series mostly up to 62.4 µM
Chain of Glucocorticoid receptor (Homo sapiens) (P04150 whole entry, looked up): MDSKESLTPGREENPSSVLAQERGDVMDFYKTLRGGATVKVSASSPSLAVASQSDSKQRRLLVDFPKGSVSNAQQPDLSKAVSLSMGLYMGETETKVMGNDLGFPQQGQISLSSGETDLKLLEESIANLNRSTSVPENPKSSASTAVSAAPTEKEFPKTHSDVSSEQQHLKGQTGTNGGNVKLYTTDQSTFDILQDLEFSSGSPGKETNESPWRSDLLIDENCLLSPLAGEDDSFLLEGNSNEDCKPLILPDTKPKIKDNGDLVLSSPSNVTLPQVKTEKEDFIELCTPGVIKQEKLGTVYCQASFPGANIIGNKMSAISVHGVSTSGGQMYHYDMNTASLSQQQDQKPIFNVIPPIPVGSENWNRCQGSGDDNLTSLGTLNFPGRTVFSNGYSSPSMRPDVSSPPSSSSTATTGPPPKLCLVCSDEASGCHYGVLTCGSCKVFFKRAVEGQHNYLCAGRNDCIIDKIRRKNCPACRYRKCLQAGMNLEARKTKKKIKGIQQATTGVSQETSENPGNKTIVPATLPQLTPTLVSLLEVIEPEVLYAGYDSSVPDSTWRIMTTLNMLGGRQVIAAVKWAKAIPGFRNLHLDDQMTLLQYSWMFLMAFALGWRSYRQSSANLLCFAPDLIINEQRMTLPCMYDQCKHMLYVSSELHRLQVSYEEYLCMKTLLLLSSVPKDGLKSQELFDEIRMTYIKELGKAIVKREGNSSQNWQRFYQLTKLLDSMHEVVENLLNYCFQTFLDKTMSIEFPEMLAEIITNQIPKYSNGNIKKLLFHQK
Method in brief: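 Cells: GR-bla HeLa, endogenous GR with stably integrated GRE-beta-lactamase reporter. Treatment 18 h, 37 C, compounds delivered in DMSO. Detection via LiveBLAzer B/G FRET substrate, 2 h RT, fluorescence intensity.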

[9] = target: Glucocorticoid receptor (Homo sapiens) (UniProt P04150); test: qHTS assay to identify small molecule antagonists of the glucocorticoid receptor (GR) signaling pathway (AID 720692; active means well fitted inhibition curve with a large enough effect in the signal ratio in the repeat runs, not every such curve was filed as active; the % refers to the signal ratio); details: GR-bla HeLa, beta-lactamase FRET ratio, dexamethasone-stimulated, 18 h; series mostly up to 58.5 µM
Method in brief: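 Quantitative HTS in antagonist format: HeLa cells expressing endogenous GR and a stably integrated GRE-bla reporter, stimulated with 5 nM dexamethasone (final) alongside test compounds for 18 h.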

[10] = qHTS assay to test for compound auto fluorescence at 460 nm (blue) in HEK293 cell free culture (AID 720681); details: cell-free medium, autofluorescence 405/460 nm (blue); series mostly up to 91.3 µM
Method in brief: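 Test compounds were pinned into cell-free culture medium (DMEM with 10% FBS) and fluorescence was read directly at Ex/Em 405/460 nm. Signals were expressed as fluorescence equivalents of triamterene, with DMSO vehicle as control.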
On the % scale 0 is the no-effect control and ±100 the full control effect.

Nc1ncnc2c1ncn2[C@@H]1O[C@H](CO)[C@@H](O)[C@H]1O
inactive: outcome [1] | outcome [2] | outcome [3] | outcome [4] | outcome [5] | outcome [6] | outcome [7] | Potency [8]

CC(C)(O)C(=O)O
inactive: outcome [1] | outcome [2] | outcome [3] | outcome [4] | outcome [5] | outcome [6] | outcome [7] | Potency [8] | Potency [9]

Cc1ccccc1CCO
inactive: outcome [1] | outcome [2] | outcome [3] | outcome [4] | outcome [5] | outcome [6] | outcome [7]

CC1(C)C(=O)NC(=O)N1CO
inactive: outcome [1] | outcome [2] | outcome [3] | outcome [4] | outcome [5] | outcome [6] | outcome [7] | Potency [8] | Potency [9]

CCC(=O)O[C@@H]1C[C@H]2CC[C@]1(C)C2(C)C
inactive: outcome [1] | outcome [2] | outcome [3] | outcome [4] | outcome [5] | outcome [6] | outcome [7] | Potency [8] | Potency [9]

C[C@H](CN1CCCC1)C(=O)c1ccc(C(F)(F)F)cc1
inactive: outcome [1] | outcome [2] | outcome [3] | outcome [4] | outcome [5] | outcome [6] | outcome [7] | Potency [8] | Potency [9]

CCCC1CCOC(C)S1 (stereo not drawn)
inactive: outcome [1] | Potency [10] | outcome [2] | outcome [3] | outcome [4] | outcome [5] | outcome [6] | Potency [8] | Potency [9]

CC(CCl)OC(C)CCl (stereo not drawn)
inactive: outcome [1] | outcome [2] | outcome [3] | outcome [4] | outcome [5] | outcome [6] | outcome [7] | Potency [8] | Potency [9]

CCCCCCCCCCCCN1CCOCC1
inactive: outcome [1] | outcome [2] | outcome [3] | outcome [4] | outcome [5] | outcome [6] | outcome [7] | Potency [8] | Potency [9]

OCCOc1cccc(OCCO)c1
inactive: outcome [1] | outcome [2] | outcome [3] | outcome [4] | outcome [5] | outcome [6] | outcome [7]

CCC1=C(C)CN(C(=O)NCCc2ccc(S(=O)(=O)NC(=O)NC3CCC(C)CC3)cc2)C1=O (stereo not drawn)
inactive: outcome [1] | outcome [2] | outcome [3] | outcome [4] | outcome [5] | outcome [6] | Potency [8] | Potency [9]

C=CC(C)(O)CC/C=C(/C)CCC=C(C)C (stereo not drawn)
inactive: outcome [1] | outcome [2] | outcome [3] | outcome [4] | outcome [5] | outcome [6] | outcome [7] | Potency [8] | Potency [9]

S=c1[nH][nH]c(=S)s1
inactive: outcome [1] | outcome [2] | outcome [3] | outcome [4] | outcome [5] | outcome [6] | outcome [7] | Potency [8] | Potency [9]

COC(=O)Cc1cccc2ccccc12
inactive: outcome [1] | outcome [2] | outcome [3] | outcome [4] | outcome [5] | outcome [6] | Potency [8] | Potency [9]

CC1=CC(=C(c2ccc(N)cc2)c2ccc(N)cc2)C=CC1=N
inactive: outcome [1] | outcome [2] | outcome [3] | outcome [4] | outcome [5] | outcome [6] | outcome [7] | activation [8] -0.66% [at 6.9 µM]

Nc1ccc(F)cc1F
inactive: outcome [1] | outcome [2] | outcome [3] | outcome [4] | outcome [5] | outcome [6] | outcome [7] | Potency [8] | Potency [9]

O=C(O)c1ccccc1-n1cc(C(=O)O)c(=O)c2cc(Nc3c(F)cc(F)cc3Cl)c(Cl)cc21
inactive: Potency [10] | outcome [2] | outcome [3] | outcome [4] | outcome [5] | outcome [6] | Potency [8] | Potency [9]

O=C(O)c1ccc2c(c1)nc(C(=O)NC1CCN(C3CC3)CC1)n2Cc1cc(-c2ccc(Cl)s2)on1
inactive: fluorescence, % of fluorescent control [10] 0.0923% [at 18.6 µM] | activity change [2] -0.024% [at 18.6 µM] | fluorescence, % of fluorescent control [3] 0.116% [at 18.6 µM] | fluorescence, % of Rose Bengal [4] -0.135% [at 18.6 µM] | fluorescence, % of fluorescent control [5] -0.029% [at 18.6 µM] | fluorescence, % of fluorescein control [6] -0.0042% [at 18.6 µM] | fluorescence, % of fluorescent control [7] 0.0789% [at 18.6 µM]

CC(C)=CCC/C(C)=C/C=N/O
inactive: Potency [10] | outcome [2] | outcome [3] | outcome [4] | outcome [5] | outcome [6] | outcome [7] | Potency [8]

COC(=O)/C=C/C(C)=C\C=C\C(C)=C\C=C\C=C(C)\C=C\C=C(C)\C=C\C(=O)O
inactive: outcome [2] | outcome [3] | outcome [4] | outcome [5] | outcome [6] | outcome [7] | Potency [8]

CC(CN=Cc1ccccc1O)N=Cc1ccccc1O (stereo not drawn)
inactive: Potency [10] | outcome [2] | outcome [3] | outcome [4] | outcome [5] | outcome [6] | outcome [7] | Potency [8]

NC(=O)c1cc[n+](CC2=C(C(=O)[O-])N3C(=O)[C@@H](NC(=O)Cc4cccs4)[C@H]3SC2)cc1
inactive: fluorescence, % of fluorescent control [10] 0.628% [at 18.6 µM] | activity change [2] 0.0615% [at 18.6 µM] | fluorescence, % of fluorescent control [3] 0.0033% [at 18.6 µM] | fluorescence, % of Rose Bengal [4] 0.512% [at 18.6 µM] | fluorescence, % of fluorescent control [5] 0.491% [at 18.6 µM] | fluorescence, % of fluorescein control [6] -0.0061% [at 18.6 µM] | fluorescence, % of fluorescent control [7] 0.406% [at 18.6 µM]

O=C1c2ccccc2C(=O)C1c1ccc2ccccc2n1
inactive: Potency [10] | outcome [2] | outcome [3] | outcome [4] | outcome [5] | outcome [6] | outcome [7] | Potency [8] | Potency [9]

CCOC(C)OCC
inactive: outcome [2] | outcome [3] | outcome [4] | outcome [5] | outcome [6] | outcome [7] | Potency [8] | Potency [9]
